Results taken from PubChem BioAssay AID1159580 (chemical genetic matrix, 2015).
Among all 5,500 compounds or so, about 2,000 (36%) were called active. Inconclusive results (about 18%) are left out. No stated cut-off is given here; in the data, active means normalized growth mostly below about 0.91 (no sharp cut-off); inconclusive means no clear call, values can overlap the other calls; inactive means mostly above about 0.92. The list shows a part of the results.

Assay: chemical genetic growth profiling, strain panel (AID 1159580);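 further: tested at 20 µM; growth read once vehicle control cultures reached saturation at 30 °C; 1 = growth at the plate median or of vehicle wells; lower values mean less growth of the strain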
Conditions: growth OD

Measured: normalized growth

Nc1nc2ncc(=O)[nH]c2c(=O)[nH]1
inactive: S. cerevisiae deletion strains, locus YJR075W, strain HOC1, active compounds read low 1.02 | S. cerevisiae deletion strains, locus YKL009W, strain mrt4, active compounds read low 0.973 | S. cerevisiae deletion strains, locus YKL068W, active compounds read low 0.981 | S. cerevisiae deletion strains, locus YKL085W, strain MDH1 (second series), active compounds read low 0.991 | S. cerevisiae deletion strains, locus YKL085W, strain MDH1, active compounds read low 0.991 | S. cerevisiae deletion strains, locus YKL160W, strain elf1, active compounds read low 0.975 | S. cerevisiae deletion strains, locus YKL190W, strain CNB1, active compounds read low 0.991 | S. cerevisiae deletion strains, locus YKR001C, strain vps1, active compounds read low 0.999 | S. cerevisiae deletion strains, locus YKR026C, strain gcn3, active compounds read low 0.977 | S. cerevisiae deletion strains, locus YKR091W, strain srl3, active compounds read low 0.979 | S. cerevisiae deletion strains, locus YLL001W, strain dnm1, active compounds read low 0.946 | S. cerevisiae deletion strains, locus YLL026W, active compounds read low 0.982 | S. cerevisiae deletion strains, locus YLL041C, strain sdh2, active compounds read low 0.976 | S. cerevisiae deletion strains, locus YLR027C, strain aat2, active compounds read low 0.984 | S. cerevisiae deletion strains, locus YLR039C, strain RIC1, active compounds read low 0.997 | S. cerevisiae deletion strains, locus YLR058C, strain SHM2, active compounds read low 0.996 | S. cerevisiae deletion strains, locus YLR102C, strain apc9, active compounds read low 0.984 | S. cerevisiae deletion strains, locus YLR113W, strain HOG1, active compounds read low 0.941 | S. cerevisiae deletion strains, locus YLR221C, strain rsa3, active compounds read low 0.977 | S. cerevisiae deletion strains, locus YLR258W, strain gsy2, active compounds read low 0.982 | S. cerevisiae deletion strains, locus YLR262C, strain YPT6 (second series), active compounds read low 0.986 | S. cerevisiae deletion strains, locus YLR262C, strain YPT6, active compounds read low 0.994 | S. cerevisiae deletion strains, locus YLR268W, strain sec22, active compounds read low 1.01 | S. cerevisiae deletion strains, locus YLR320W, strain mms22, active compounds read low 0.972 | S. cerevisiae deletion strains, locus YLR330W, strain CHS5, active compounds read low 0.992 | S. cerevisiae deletion strains, locus YLR342W, strain FKS1 (second series), active compounds read low 0.997 | S. cerevisiae deletion strains, locus YLR342W, strain FKS1, active compounds read low 0.987 | S. cerevisiae deletion strains, locus YLR357W, strain rsc2, active compounds read low 0.967 | S. cerevisiae deletion strains, locus YLR370C, strain arc18, active compounds read low 0.965 | S. cerevisiae deletion strains, locus YLR371W, strain rom2, active compounds read low 0.976 | S. cerevisiae deletion strains, locus YLR384C, strain iki3, active compounds read low 0.968 | S. cerevisiae deletion strains, locus YLR418C, strain cdc73, active compounds read low 1.05 | S. cerevisiae deletion strains, locus YML016C, strain PPZ1, active compounds read low 1 | S. cerevisiae deletion strains, locus YML032C, strain rad52, active compounds read low 0.967 | S. cerevisiae deletion strains, locus YML120C, strain ndi1, active compounds read low 0.972 | S. cerevisiae deletion strains, locus YML124C, strain tub3, active compounds read low 0.998 | S. cerevisiae deletion strains, locus YMR058W, strain fet3, active compounds read low 0.988 | S. cerevisiae deletion strains, locus YMR078C, strain ctf18, active compounds read low 0.979 | S. cerevisiae deletion strains, locus YMR125W, strain sto1, active compounds read low 0.969 | S. cerevisiae deletion strains, locus YMR129W, active compounds read low 0.972 | S. cerevisiae deletion strains, locus YMR205C, strain PFK2, active compounds read low 0.967 | S. cerevisiae deletion strains, locus YMR223W, strain ubp8, active compounds read low 0.989 | S. cerevisiae deletion strains, locus YMR231W, strain pep5, active compounds read low 0.979 | S. cerevisiae deletion strains, locus YMR263W, strain SAP30, active compounds read low 1.01 | S. cerevisiae deletion strains, locus YMR307W, strain GAS1, active compounds read low 1 | S. cerevisiae deletion strains, locus YNL067W, strain RPL9B, active compounds read low 1.03 | S. cerevisiae deletion strains, locus YNL071W, strain lat1, active compounds read low 0.984 | S. cerevisiae deletion strains, locus YNL128W, strain TEP1, active compounds read low 1.03 | S. cerevisiae deletion strains, locus YNL153C, strain GIM3, active compounds read low 1.01 | S. cerevisiae deletion strains, locus YNL183C, strain NPR1, active compounds read low 0.942 | S. cerevisiae deletion strains, locus YNL209W, strain ssb2, active compounds read low 0.993 | S. cerevisiae deletion strains, locus YNL233W, strain BNI4, active compounds read low 1.01 | S. cerevisiae deletion strains, locus YNL248C, strain rpa49, active compounds read low 0.98 | S. cerevisiae deletion strains, locus YNL250W, strain rad50, active compounds read low 0.987 | S. cerevisiae deletion strains, locus YNL271C, strain bni1, active compounds read low 0.995 | S. cerevisiae deletion strains, locus YNL298W, strain CLA4, active compounds read low 1 | S. cerevisiae deletion strains, locus YNL307C, strain MCK1, active compounds read low 0.991 | S. cerevisiae deletion strains, locus YNL322C, strain KRE1 (second series), active compounds read low 0.967 | S. cerevisiae deletion strains, locus YNL322C, strain KRE1, active compounds read low 1.01 | S. cerevisiae deletion strains, locus YNR049C, strain mso1, active compounds read low 0.973 | S. cerevisiae deletion strains, locus YNR052C, strain pop2, active compounds read low 0.983 | S. cerevisiae deletion strains, locus YOL006C, strain TOP1, active compounds read low 1.11 | S. cerevisiae deletion strains, locus YOL012C, strain htz1 0.879 | S. cerevisiae deletion strains, locus YOL147C, strain pex11, active compounds read low 0.978 | S. cerevisiae deletion strains, locus YOR001W, strain rrp6, active compounds read low 0.986 | S. cerevisiae deletion strains, locus YOR061W, strain CKA2, active compounds read low 1.01 | S. cerevisiae deletion strains, locus YOR069W, strain VPS5, active compounds read low 1 | S. cerevisiae deletion strains, locus YOR070C, strain gyp1, active compounds read low 0.983 | S. cerevisiae deletion strains, locus YOR080W, strain dia2, active compounds read low 0.978 | S. cerevisiae deletion strains, locus YOR083W, strain WHI5, active compounds read low 0.966 | S. cerevisiae deletion strains, locus YOR106W, strain vam3, active compounds read low 0.988 | S. cerevisiae deletion strains, locus YOR136W, strain idh2, active compounds read low 0.987 | S. cerevisiae deletion strains, locus YOR144C, strain elg1, active compounds read low 0.989 | S. cerevisiae deletion strains, locus YOR184W, strain ser1, active compounds read low 0.968 | S. cerevisiae deletion strains, locus YOR231W, strain MKK1, active compounds read low 0.938 | S. cerevisiae deletion strains, locus YOR265W, strain rbl2, active compounds read low 0.981 | S. cerevisiae deletion strains, locus YOR270C, strain vph1, active compounds read low 0.951 | S. cerevisiae deletion strains, locus YOR290C, strain snf2, active compounds read low 0.911 | S. cerevisiae deletion strains, locus YOR316C, strain cot1, active compounds read low 0.985 | S. cerevisiae deletion strains, locus YPL051W, strain arl3, active compounds read low 0.984 | S. cerevisiae deletion strains, locus YPL055C, strain LGE1, active compounds read low 1.02 | S. cerevisiae deletion strains, locus YPL078C, strain atp4, active compounds read low 0.97 | S. cerevisiae deletion strains, locus YPL106C, strain sse1, active compounds read low 0.948 | S. cerevisiae deletion strains, locus YPL240C, strain hsp82, active compounds read low 0.984 | S. cerevisiae deletion strains, locus YPL241C, strain CIN2, active compounds read low 0.994 | S. cerevisiae deletion strains, locus YPL256C, strain CLN2, active compounds read low 0.963 | S. cerevisiae deletion strains, locus YPR119W, strain clb2, active compounds read low 0.974 | S. cerevisiae deletion strains, locus YPR141C, strain kar3, active compounds read low 0.975 | S. cerevisiae deletion strains, locus YPR163C, strain tif3, active compounds read low 0.988 | S. cerevisiae deletion strains, locus YPR167C, strain met16, active compounds read low 1 | S. cerevisiae deletion strains, strain wtn01, active compounds read low 0.994 | S. cerevisiae strains, strain wild type, active compounds read low 1
